Screens: PubChem, National Center for Advancing Translational Sciences (NCATS)
POLH inh: blocks human DNA polymerase eta activity | recombinant Pol eta, fluorescent DNA replication assay | Potency, µM (titrated, usually from 114 µM), for the others: at the highest dose activity change, negative = inhibition, actives largely listed as inhibitors | 390,000 tested, 1.2% active | AID 588591; also: potency is read from the fitted curve at half-maximal effect; % is scaled to controls: 0 for no effect and ±100 for the full control effect
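Fluorescent replication assay: 50 nM final substrate added after a 15 min room-temperature compound preincubation with 10 nM enzyme. Signal taken at 0 min and again at 10 min.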
POLB inh: inhibitors of human DNA polymerase beta; Pol beta primer extension/strand displacement, fluorescence kinetic; Potency, µM (doses to about 114 µM), for the others: top-dose activity change, negative = inhibition, usual class: inhibitors; 340,000 tested, 1.3% active; also: potency is read from the fitted curve at half-maximal effect; % is scaled to controls: 0 for no effect and ±100 for the full control effect
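10 nM enzyme + cpd, 15 min RT; start with substrate 50 nM final; read 0 min and after 10 min RT. Corrected, normalized data; 4-parameter Hill curve fit.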
POLI inh: inhibitors of human DNA polymerase iota; Potency, µM (titrated, usually from 115 µM), for inactives: at the highest dose activity, negative = inhibition, most hits filed as inhibitors; 390,000 tested, 1% active; Pol iota fluorescent replication assay, 10 min; also: potency is read from the fitted curve at half-maximal effect
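Pol iota at 10 nM preincubated 15 min with compounds at room temperature; reaction started with fluorescent substrate, 50 nM final. Fluorescence read kinetically at 0 and 10 min; buffer-only wells as negative control.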
PI5P4K alpha inh: PI5P4K alpha (human) kinase inhibition; P48426; PI5P4Kalpha enzyme, ADP-Glo luminescence, 60 min; active compounds read low; max response, %; 330,000 tested, 1.2% active; AID 652105; active = max response of -50% or lower; inconclusive = between -30% and -50%; inactive = -30% or higher; also: value at the top dose of about 77 µM; % is scaled to controls: 0 for no effect and ±100 for the full control effect
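Luminescence from ADP-Glo served as readout of PI5P4Kalpha activity in a qHTS format. Reaction: enzyme, substrate, compound, ATP at 5 microM final, 60 min at RT.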
WRN helicase inh-1: blocks human WRN helicase. WRN helicase unwinding, fluorescent forked duplex, kinetic. Potency, µM (series often up to 114 µM), without a hit: at the highest dose activity change, negative = inhibition, hits mostly inhibitors. 360,000 tested, 0.46% active; also: potency is read from the fitted curve at half-maximal effect; % is scaled to controls: 0 for no effect and ±100 for the full control effect; nearly all actives have a fitted effect of over 55% in size
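Screening of the MLSMR collection measured strand separation of a quenched forked DNA duplex (100 nM) by 20 nM WRN with 2 mM ATP, all final. Compounds were preincubated with enzyme 15 min at room temperature.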
Pol kappa inh: DNA polymerase kappa (human) inhibition | Potency, µM (highest dose often 107 µM), for the others: at the highest dose activity, negative = inhibition, hits mostly inhibitors | AID 588579 | purified Pol kappa, fluorescent DNA synthesis assay, 10 min | Q9UBT6 | 400,000 tested, 0.53% active; also: potency is read from the fitted curve at half-maximal effect; % is scaled to controls: 0 for no effect and ±100 for the full control effect
Target sequence (Q9UBT6 whole entry, looked up): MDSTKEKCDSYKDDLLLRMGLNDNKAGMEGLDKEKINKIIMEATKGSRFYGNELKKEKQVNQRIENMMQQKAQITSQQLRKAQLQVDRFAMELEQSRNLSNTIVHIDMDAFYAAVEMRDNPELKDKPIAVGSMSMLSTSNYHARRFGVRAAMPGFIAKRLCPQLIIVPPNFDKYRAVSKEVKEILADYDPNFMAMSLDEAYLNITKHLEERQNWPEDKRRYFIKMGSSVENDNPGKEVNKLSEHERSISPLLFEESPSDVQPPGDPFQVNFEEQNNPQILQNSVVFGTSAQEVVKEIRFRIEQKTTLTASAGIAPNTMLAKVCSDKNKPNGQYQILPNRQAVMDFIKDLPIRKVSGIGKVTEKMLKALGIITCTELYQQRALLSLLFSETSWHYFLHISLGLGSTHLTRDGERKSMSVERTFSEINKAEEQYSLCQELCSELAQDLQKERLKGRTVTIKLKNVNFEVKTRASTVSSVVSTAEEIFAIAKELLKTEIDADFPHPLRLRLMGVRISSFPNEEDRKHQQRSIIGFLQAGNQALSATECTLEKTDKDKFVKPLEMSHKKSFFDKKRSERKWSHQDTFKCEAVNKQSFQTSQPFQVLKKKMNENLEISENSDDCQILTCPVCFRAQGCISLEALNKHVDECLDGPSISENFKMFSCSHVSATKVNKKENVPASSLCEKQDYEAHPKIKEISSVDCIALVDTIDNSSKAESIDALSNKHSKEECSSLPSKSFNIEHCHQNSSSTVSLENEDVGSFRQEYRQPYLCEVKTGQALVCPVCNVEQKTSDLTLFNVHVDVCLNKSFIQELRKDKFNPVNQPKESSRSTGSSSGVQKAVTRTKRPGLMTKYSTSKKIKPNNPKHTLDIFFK
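First, compounds were pin-transferred onto 10 nM Pol kappa. After 15 min at room temperature, substrate was added to 50 nM final. Fluorescence was then measured kinetically at 0 and 10 min.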
WRN helicase inh-2: confirmation of human WRN helicase inhibitors. shares compounds with WRN helicase inh-1. WRN helicase DNA unwinding, fluorescence kinetic. Potency, µM (top dose mostly 57.1 µM), without a hit: at the top dose activity, negative = inhibition, most hits filed as inhibitors. 610 tested, 63% active. AID 720497; also: potency is read from the fitted curve at half-maximal effect; nearly all actives have a fitted effect of over 65% in size
TO DNA binding: DNA binding via thiazole orange displacement; thiazole orange DNA binding displacement, fluorescence; Potency, µM (highest dose often 57.1 µM), without a hit: top-dose activity change, negative = inhibition, most hits filed as inhibitors; 610 tested, 10% active; AID 720499; shares compounds with WRN helicase inh-1;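 also: drop in dye fluorescence marks compound binding to DNA; potency is read from the fitted curve at half-maximal effect; % is scaled to controls: 0 for no effect and ±100 for the full control effect; nearly all actives have a fitted effect of over 60% in size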
BLM counter: counter-screen for WRN helicase inhibitors: human BLM helicase inhibition. shares compounds with WRN helicase inh-1. Recombinant BLM helicase DNA unwinding, red fluorescence. Potency, µM (series often up to 57.1 µM), for inactives: top-dose activity change, negative = inhibition, usual class: inhibitors. 610 tested, 60% active; also: potency is read from the fitted curve at half-maximal effect; nearly all actives have a fitted effect of over 60% in size
* = called active by the depositor; u = inconclusive; x = no result given; [ ] = another dose, or the depositor's remark. A selection: hits, their analogues and other compounds. The true share with any hit is near 2.8%. Unless noted, calls follow the shape of the dose curve; as a rule, active = well fitted curve in the direction sought with a large enough effect; inconclusive = small, poorly fitted or top-dose-only effect, or another doubt; inactive = no such curve, though single readings can be large; an effect the other way counts as inactive or inconclusive.

SMILES | POLH inh | POLB inh | POLI inh | PI5P4K alpha inh | WRN helicase inh-1 | Pol kappa inh | WRN helicase inh-2 | TO DNA binding | BLM counter
COc1cc(/C=C/C(=O)c2ccc([N+](=O)[O-])o2)ccc1O | u | x | u | -12.3 | -7.2% | 5.9% | x | x | x
Cc1sc2c3ccsc3ccc2[n+]1C | -15.2% | 1.2% | 73.9% | -29.0 | u | -5.1% | -4.1% | -4.9% | u
Cc1ccc(C)c(-c2[nH]c3c(c2-c2c(-n4cccc4)n(C)c(=O)n(C)c2=O)c(=O)n(C)c(=O)n3C)c1 | -8.6% | -1.6% | 24.4% | x | x | 0.0% | x | x | x
COc1cc(/C=N/Nc2nc(Nc3ccccc3)nc(-n3nc(C)cc3C)n2)cc(OC)c1OC | -24.9% | -3.0% | -14.3% | -8.4 | u | -33.7% | 6.81µM* | 78.1% | 2.71µM*
CC1CCCN(Cc2c(O)ccc3c2O/C(=C\c2ccco2)C3=O)C1 (stereo not drawn) | 44.7µM* | 12.6µM* | 1.58µM* | u | 35.5µM* | 35.5µM* | -9.0% | 330.8% | -26.8%
COc1ccccc1-n1cc(C(=O)N2CCCC(CO)(Cc3ccccc3C)C2)cn1 (stereo not drawn) | -14.9% | 8.4% | 23.0% | -0.7 | -6.0% | -1.5% | x | x | x
O=C(N[C@H]1CC[C@H](CCNS(=O)(=O)c2ccc(Cl)cc2)O[C@@H]1CO)c1cccc(F)c1 | x | x | x | -0.2 | -3.4% | x | x | x | x
Cc1cccc(NS(=O)(=O)c2ccc3[nH]c(=O)ccc3c2)c1C | -16.6% | 4.0% | 3.6% | x | x | -13.0% | x | x | x
COc1ccc(Nc2nc(N)c3cc(OC)c(OC)cc3n2)cc1 | u | u | -11.6% | x | x | -9.0% | 21.5µM* | u | 21.5µM*
COc1ccc(OC)c(/C=N/Nc2nc(C)cc(=O)[nH]2)c1 | u | u | 99.8% | 3.6 | 89.1µM* | -23.2% | -13.1% | -4.2% | -20.0%
O=C(Nc1sc2c(c1C(=O)O)CCCCC2)c1ccccc1 | -6.0% | 14.9% | 49.8% | -21.0 | -6.2% | 10.5% | x | x | x
O=C1Nc2ccc3sc4ccccc4c3c2C1=O | u | 5.62µM* | 22.4µM* | 2.5 | u | -30.3% | u | 24.1µM* | 7.64µM*
O=[N+]([O-])c1cccc2cn[nH]c12 | -10.4% | -0.6% | -8.6% | -0.6 | 4.1% | -11.3%[60.1 µM] | x | x | x
O=c1cc(-c2ccccc2)oc2c1CCCC2 | x | x | x | -3.1 | 1.4% | x | x | x | x
COc1cccc(/C=C2/CCC(CN(C)C)C2=O)c1 (stereo not drawn) | u | x | u | -15.2 | 12.6µM* | -3.5% | -25.6% | -13.8% | u
Nc1nc(NCc2ccco2)nc(Nc2cccc(F)c2)c1[N+](=O)[O-] | -20.6% | 5.3% | 96.7% | -5.4 | -4.7% | 1.7% | x | x | x
O=C(CNC(=O)N1CC(=O)Nc2ccccc21)NCc1ccccc1Cl | 4.4% | 41.4% | -1.5% | -3.6 | 4.4% | -0.5% | x | x | x
Cc1nc2c(cc1C(=O)N/N=C/c1ccc(O)c(O)c1)c(=O)n(C)c(=O)n2C | u | 44.7µM* | u | -24.4 | u | -25.9% | u | -4.4% | u
Cc1ccc(/C=C/c2nc3ccccc3c(=O)[nH]2)cc1 | 1.7% | -2.7% | 20.7% | -0.6 | -13.8% | -6.0% | x | x | x
O=C(Cn1c(=O)n(-c2ccccc2Cl)c(=O)c2sc3ccccc3c21)N1CCCC1 | -10.1% | 3.6% | 13.6% | x | x | -18.5% | x | x | x
CCOC(=O)C1=C(C)N=c2s/c(=C\c3ccc(OCC(=O)O)cc3)c(=O)n2C1c1ccccc1 (stereo not drawn) | u | -21.7% | 52.5% | u | u | -13.8% | x | x | x
CC(C)Oc1ccc(CNC(=O)C2CCCN(S(=O)(=O)N3CCOCC3)C2)cc1 (stereo not drawn) | -10.6% | -1.3% | 28.7% | -3.1 | -3.1% | 14.0% | x | x | x
Cc1ccccc1CCNC(=O)C1CCN(S(=O)(=O)c2ccc3c(ccn3C)c2)CC1 | -15.8% | 1.5% | 12.3% | x | x | -9.7%[60.1 µM] | x | x | x
CC(Sc1nnc(COc2ccc(Cl)cc2)n1-c1ccccc1)C(=O)O (stereo not drawn) | -2.1% | 17.1% | 17.6% | u | -7.9%[57.1 µM] | -5.0% | x | x | x
Cc1cc(NC(=O)/C=C/c2ccco2)ccc1NC(=O)c1ccccc1 | -10.7% | -1.6% | 3.9% | -7.5 | -15.3% | 4.6% | x | x | x
SMILES | POLH inh | POLB inh | POLI inh | PI5P4K alpha inh | WRN helicase inh-1 | Pol kappa inh | WRN helicase inh-2 | TO DNA binding | BLM counter
O=S(=O)(NCc1cccs1)c1ccc(Cl)s1 | -0.3% | 6.1% | -2.4% | 2.7 | 0.9% | -7.6% | x | x | x
COc1ccc2cc3cc(C(=O)NCc4cccs4)oc3nc2c1 | u | 22.4µM* | u | -13.5 | 39.8µM* | -22.8% | 24.1µM* | 1.6% | 15.2µM*
COC(=O)c1ccc(OCC2c3cc(OC)c(OC)cc3CCN2C(=O)Cc2ccccc2)cc1 (stereo not drawn) | -14.7% | 16.3% | -2.7% | x | x | -8.6%[60.1 µM] | x | x | x
Cc1cccc(-c2nnn3c2nc(NCCc2ccc(S(N)(=O)=O)cc2)c2cc(Cl)ccc23)c1 | -17.3% | -0.2% | 36.3% | x | x | -1.9% | x | x | x
CCc1ccc(-n2c(SCC(=O)N3CCC(C(=O)O)CC3)nnc2-c2ccncc2)cc1 | 4.8% | 2.0% | 61.7% | -16.8 | 0.0% | -9.5% | x | x | x
COc1cccc(NC(=O)Nc2cc(-c3cn4cccnc4n3)ccc2OC)c1 | u | -25.5% | u | x | x | -19.3% | x | x | x
CNCCc1cnc(CCC(c2ccccc2)c2ccccc2)[nH]1 | x | x | x | x | x | -15.5%[60.1 µM] | x | x | x
CCOC(=O)C1=C(C(=O)OCC)c2ccc(OC)c(OC)c2C1 | -9.6% | x | 15.6% | 1.8 | -8.9% | 0.0% | x | x | x
Cc1cccc(NC(=O)c2cc(-c3ccc4c(c3)OCCO4)on2)c1 | -12.7% | -1.2% | 13.9% | x | x | 9.0% | x | x | x
COc1ccc(NC(=O)CSc2nnc(-c3ccccc3)n2N)cc1 | 9.4% | 0.2% | -8.3% | 4.2 | -15.4% | -2.4% | x | x | x
N#CC1C(=O)c2ccccc2C1c1ccccc1 (stereo not drawn) | 12.1% | x | u | -17.5 | 12.6µM* | -8.3% | -13.7% | 2.4% | -14.7%
